Test results: PubChem BioAssay AID624296 (National Center for Advancing Translational Sciences (NCATS), 2012)
About 9,900 (2.8%) of roughly 350,000 compounds were called active. A call without a number means that no potency is given here. Inconclusive results (about 15%) are left out. The sample holds actives, similar compounds and a random draw of the others, so the mix is not that of the screen. Calls follow the shape of the dose curve; as a rule, active = well fitted activation curve with a large enough effect; inconclusive = small, poorly fitted or top-dose-only effect; inactive = no such curve, though single readings can be large or run the other way.

Assay: A quantitative high throughput screen for small molecules that induce DNA re-replication in MCF 10a normal breast cells. Also: nearly all actives have a fitted effect of over 50% in size.
Settings: MCF 10A DNA re-replication, Hoechst nuclear intensity, 48 h; series mostly up to 46.1 µM
Potency is read from the fitted curve at half-maximal effect.

| Structure (SMILES) | Potency |
| --- | --- |
| Nc1ncnc2c1ncn2[C@@H]1O[C@H](CNS(=O)(=O)c2ccc(-c3ccno3)s2)[C@@H](O)[C@H]1O | inactive |
| CN(C)S(=O)(=O)c1ccc(C(=O)NCC(C)(C)N2CCOCC2)cc1 | inactive |
| COC(=O)c1sc(N2CCN(Cc3ccccc3)CC2)nc1N | inactive |
| O=C(NCc1ccccc1CN1CCCC1)c1cccc(S(=O)(=O)Nc2ccc(F)cc2)c1 | inactive |
| Cc1ccc(/C=N/NC(=O)c2sccc2OCc2ccc(F)cc2)cc1 | 6.51 µM (active) |
| CC(C)Cc1nnc(N)s1 | inactive |
| COc1ccc(OC)c(NC(=O)c2sc3nc(C)cc(C)c3c2N)c1 | 11.6 µM (active) |
| Cc1csc(=O)n1CCC(=O)OCC(=O)NNC(=O)c1ccc(Br)cc1 | inactive |
| CCN(C[C@H]1N[C@@](Cc2ccccc2)(C(=O)OC)[C@H]2C(=O)N(Cc3ccccc3)C(=O)[C@@H]12)C(=O)c1ccc(C)cc1 | inactive |
| CN1c2ccc([N+](=O)[O-])cc2C(C)(C)C12C=Cc1cc(C(=O)O)ccc1O2 (stereo not given) | inactive |
| CCOC(=O)C1CCCN(C(=O)CSc2nnc3nc(C)cc(C)n23)C1 (stereo not given) | inactive |
| O=C(Nc1ccc(C(F)(F)F)cc1)c1cccc(-n2cnnn2)c1 | inactive |
| CCCn1c(=O)c(-c2ccccc2)c(O)c2ccccc21 | inactive |
| CCOc1cc(-c2cc(-c3ccc(OC)cc3)nc(N)c2C#N)ccc1O | inactive |
| CN(C)C(=O)N=NC(=O)N(C)C | inactive |
| CCN(CC(=O)Nc1c(F)cccc1F)C(=O)Cc1cccs1 | inactive |
| CN(C(=O)CSc1nnc(-c2ccc3c(c2)OCO3)o1)C1CCS(=O)(=O)C1 (stereo not given) | inactive |
| Cc1nc2ccc(N)nc2nc1C | inactive |
| O=C(c1cn(-c2ccccc2)nc1-c1cc2ccccc2oc1=O)N1CCOCC1 | inactive |
| O=C(CN1C(=O)NC2(CCCCCCC2)C1=O)NCc1ccc(F)cc1 | inactive |
| COc1ccc(C(=O)NCc2ccc(C)cc2)cc1S(=O)(=O)N1CCCC1 | inactive |
| CN(CC(=O)NCCc1ccc(S(N)(=O)=O)cc1)CC(=O)Nc1ccc(Cl)cc1 | inactive |
| CC(C)CN(Cc1c(O)ccc2c(=O)c(-c3ccccc3)coc12)CC(C)C | inactive |
| C=CC[C@@H](CC(=O)NCCO)C(=O)N[C@H](C)COC(=O)[C@@H](CC=C)CC(=O)OC(C)(C)C | inactive |
| CCOC(=O)c1cnc(SCC(=O)Nc2ccccc2C(=O)OC)nc1N | inactive |

| Structure (SMILES) | Potency |
| --- | --- |
| O=C(CN1C(=O)NC(Cc2c[nH]c3ccccc23)C1=O)Nc1ccccc1C(F)(F)F (stereo not given) | inactive |
| COC(=O)c1cn(C(=O)c2ccc(Cl)cc2)c2ccccc12 | inactive |
| CCOc1ccc(N2C(=O)CC(N(CCc3ccc(OC)c(OC)c3)C(=S)Nc3ccccc3)C2=O)cc1 (stereo not given) | 23.1 µM (active) |
| Cc1cccc(C)c1NC(=O)CN(C)C(=O)CCC(=O)c1ccccc1 | inactive |
| CCCc1nc2c(c(=O)c3ccccc3n2C)c(=O)n1C1CCCCCC1 | 14.6 µM (active) |
| Cc1cc(N2CCN(S(=O)(=O)c3ccc(C)c(C)c3)CC2)c2ccccc2n1 | 10.3 µM (active) |
| CC(C)(C)OC(=O)C[C@@H]1C/C=C\C[C@@H](CC(=O)N[C@H](CO)Cc2ccccc2)C(=O)NC[C@@H](c2ccccc2)OC1=O | inactive |
| O=c1c(Cl)c(NC2CC2)cnn1-c1ccccc1 | inactive |
| CC(C)Sc1nnc([C@H](Cc2ccccc2)NC(=O)OC(C)(C)C)o1 | inactive |
| Cc1c(/C=N\NC(=O)c2cc3ccccc3o2)c2ccccc2n1C | 6.51 µM (active) |
| O=C1CCC/C=C\C[C@@H](CC(=O)N(CCO)Cc2ccccc2)C(=O)NCCO1 | inactive |
| CSc1ccc(/C=N/NC(=O)c2cccc(Cl)c2)cc1 | inactive |
| Cc1coc2c(O)cc3c(c12)OC1(N2CCCCC2)C(=O)NCCCC31 (stereo not given) | 18.4 µM (active) |
| Cc1ccc(NC(=O)CCC(=O)N2CCC(c3ccccc3)=N2)cc1S(=O)(=O)N1CCCCC1 | 18.4 µM (active) |
| O=C(OCc1cc(=O)n2ccsc2n1)C1(c2ccc(Cl)cc2)CC1 | inactive |
| Cc1ccc(NC(=S)NC(=O)c2ccc(-c3ccccc3)cc2)cc1 | inactive |
| COc1cccc(C(=O)OCC(=O)c2[nH]c(C)c(C(C)=O)c2C)c1 | inactive |
| O=C(Nc1ccncc1)c1cc(-c2ccccn2)nc2ccc(Br)cc12 | inactive |
| CC(C)c1nnc(NC(=O)C2CCCN2S(=O)(=O)c2ccc(Cl)cc2)s1 (stereo not given) | inactive |
| CC(=O)c1c(N2CCOCC2)nc(=S)n(Cc2ccccc2)c1C | inactive |
| Fc1ccc2cnc(-c3ccccc3)cc2c1 | inactive |
| CCC(C(=O)N1CCN(S(=O)(=O)c2sc(C(=O)O)c(C)c2C(=O)O)CC1)c1ccccc1 (stereo not given) | inactive |
| CCC1CCCCN1C(=S)NC(=O)c1ccco1 (stereo not given) | inactive |
| O=C(/C=C/c1ccccc1)c1ccccc1O | 20.6 µM (active) |
| CCOC(=O)c1cnc(-n2nc(C)cc2C)nc1Nc1cccc(C(C)=O)c1 | inactive |

| Structure (SMILES) | Potency |
| --- | --- |
| S=c1[nH]nc(COc2ccccc2)n1-c1ccccc1 | inactive |
| CSc1nc(C)cc(SC(C(C)=O)C(=O)Nc2ccccc2)n1 (stereo not given) | inactive |
| CCS(=O)(=O)c1cc([N+](=O)[O-])c(Sc2ccccc2N)s1 | inactive |
| CC(Sc1nnc(C2CC2)n1C1CC1)C(=O)Nc1ccc(C(N)=O)cc1 (stereo not given) | inactive |
| CC(C)(C)OC(=O)C[C@@H]1C/C=C\C[C@@H](CC(=O)N(CCO)Cc2ccccc2)C(=O)N[C@H](Cc2ccccc2)COC1=O | 20.6 µM (active) |
| OC(COc1ccccc1)CN1CCN(c2cccc(Cl)c2)CC1 (stereo not given) | inactive |
| O=C1COc2c1ccc(O)c2O | inactive |
| O=C(CN1C(=O)NC2(CCCCC2)C1=O)N1CCN(C(=O)c2cccs2)CC1 | inactive |
| COc1ccccc1-c1nc(C#N)c(N2CCC(C(N)=O)CC2)o1 | inactive |
| CCOC(=O)/C(C#N)=C/c1ccc(OCC(=O)Nc2ccccc2)c(OC)c1 | inactive |
| Cc1nc2sc(C(=O)c3ccccc3)c(N)c2c2c1CCCC2 | 14.6 µM (active) |
| Nc1ncnc2c1cnn2C1CC(O)C(CO)O1 (stereo not given) | inactive |
| CCN1CCN(c2cc3nc(C)n(Cc4ccccc4)c(=O)c3cc2NC(=O)c2ccccc2F)CC1 | 18.4 µM (active) |
| Cc1cccc2c1N(CC(=O)OC(C)C)C(=O)C2=O | inactive |
| COc1cc2c(cc1CNC[C@H]1O[C@@H](n3cnc(C(N)=O)n3)[C@H](O)[C@@H]1O)OCO2 | inactive |
| COc1cccc(NC(=O)CSc2nnc(C3CCCCC3)n2N)c1 | inactive |
| COc1ccc(CNC(=O)COC(=O)c2ccc(C)c(S(=O)(=O)N3CCOCC3)c2)cc1OC | inactive |
| CCOC(=O)c1c(NC(=O)c2ccc(S(=O)(=O)N(C)CC3CCCO3)cc2)sc2c1CC(C)(C)NC2(C)C (stereo not given) | inactive |
| Cc1ccc(CSc2nc(-c3ccccc3)c(C#N)c(=O)[nH]2)cc1 | inactive |
| CC(C)COc1ccc(C(=O)NNC(=O)CCC(=O)c2cccs2)cc1 | inactive |
| O=C(CSc1nc2ccccc2c(=O)[nH]1)Nc1nc(-c2ccc(Br)cc2)cs1 | inactive |
| O=C(NCc1ccc2c(c1)OCO2)c1ccc(Cl)s1 | inactive |
| COc1cccc(-c2cc(C(=O)N/N=C/c3ccc(OC)c(COC(C)=O)c3)c3ccccc3n2)c1 | inactive |
| CCN(CC)S(=O)(=O)c1ccc(N2CCOCC2)c(NC(=O)C(C)Oc2ccc(F)cc2)c1 (stereo not given) | inactive |
| COc1ccc(S(=O)(=O)N2CCN(CC(=O)N3c4ccccc4CC3C)CC2)cc1OC (stereo not given) | inactive |

| Structure (SMILES) | Potency |
| --- | --- |
| C=CC[C@H](CC(=O)OC(C)(C)C)C(=O)OC[C@H]1CCCN1C(=O)[C@H](CC=C)CC(=O)N(CCO)Cc1ccccc1 | inactive |
| COCCN(Cc1ccccc1)C(=O)Cc1ccc(S(=O)(=O)N2CCOCC2)s1 | inactive |
| O=C(NN=Cc1ccc([N+](=O)[O-])cc1)C1CC1 | inactive |
| COc1ccc2c(c1OC)C(=O)OC2Nc1nc(-c2ccccc2)cs1 (stereo not given) | 4.61 µM (active) |
| Cc1ccc(-c2nc3ccccc3[nH]2)cc1NC(=O)c1sc2ccccc2c1Cl | 20.6 µM (active) |
| C#Cc1ccc([C@@H]2C=C(C(=O)O)O[C@H](OCCCCO)C2)cc1 | inactive |
| Cn1c(Cc2cccc3ccccc23)nnc1SCC(=O)N1CCN(c2cccc(Cl)c2)CC1 | 13 µM (active) |
| CCOc1ccccc1N(CC(=O)Nc1ccccc1C(=O)OC)S(C)(=O)=O | inactive |
| CCOc1cc(N2CCOCC2)c(OCC)cc1NC(=O)COc1cccc(Cl)c1 | inactive |
| O=C(CCCOc1ccccc1)NNC(=O)c1ccc(Cl)cc1 | inactive |
| CN(C)C(=O)CCc1ccc2c3c([nH]c2c1)[C@]1(C)[C@@H](C(=O)N2CCCCC2)C[C@H](CC(=O)NCCC2=CCCCC2)C(=O)N1CC3 | inactive |
| C/C(=N\NC(=O)Cc1ccc(Cl)cc1)c1ccccn1 | inactive |
| CCN(CC)S(=O)(=O)c1cc(C(=O)Nc2cc(S(=O)(=O)N3CCOCC3)ccc2N2CCCC2)ccc1F | inactive |
| O=C1C=C(c2ccc(Cl)cc2)C(=O)N1Nc1ccccc1 | 5.8 µM (active) |
| CCC1=Nc2cc(C(=O)NCCN3CCCC3)ccc2Sc2ccc(C)cc21 | inactive |
| Cc1ccc(-c2nnc(-c3ccc(NC(=O)c4cccs4)cc3)o2)cc1 | inactive |
| C/[N+]([O-])=C\c1ccc([N+](=O)[O-])o1 | inactive |
| COc1cc(OC)cc(-c2c(C#Cc3ccsc3)c3cc(-c4ccc(OC)cc4F)ccc3n2C)c1 | 0.326 µM (active) |
| CN(c1ccc(OCC(=O)O)cc1)S(=O)(=O)c1ccc2ccccc2c1 | inactive |
| CCOc1ccc(OCC)c(NC(=O)CCS(=O)(=O)c2ccc(C)cc2)c1 | inactive |
| O=C(CSc1ccc(/C=N/NC(=O)c2cccc(F)c2)o1)Nc1ccccc1 | inactive |
| C=CCNC(=O)c1csc(-c2ccccc2)n1 | inactive |
| COc1ccc(/C=N/NC(=O)Nc2ccc3nsnc3c2)c(OC)c1 | 13 µM (active) |
| COc1ccc(CCNC(=O)COC(=O)c2ncc(Cl)c(Cl)c2Cl)cc1OC | inactive |
| O=C(CCn1c(=O)[nH]c2ccccc2c1=O)NCCCN1CCN(c2cccc(Cl)c2)CC1 | inactive |
